Publication PMC7862700, “An all-to-all approach to the identification of sequence-specific readers for epigenetic DNA modifications on cytosine”

Key:
Assay in all cases: DAPPL (digital affinity profiling via proximity ligation, sequencing); 10 mM Tris-HCl pH 7.5, 50 mM NaCl, 1 mM DTT, 4% glycerol, room temperature, 30 min; GST-TFs on glutathione beads, 16-mer random dsDNA library, 0.1% formaldehyde crosslink after washing; high values mean tight binding
Conditions in all cases: protein: recombinant; tags: N-terminal GST; dsDNA, one strand shown
ERF = biological target: T1, ERF (Homo sapiens, UniProt P50548 1-548)
T1 sequence: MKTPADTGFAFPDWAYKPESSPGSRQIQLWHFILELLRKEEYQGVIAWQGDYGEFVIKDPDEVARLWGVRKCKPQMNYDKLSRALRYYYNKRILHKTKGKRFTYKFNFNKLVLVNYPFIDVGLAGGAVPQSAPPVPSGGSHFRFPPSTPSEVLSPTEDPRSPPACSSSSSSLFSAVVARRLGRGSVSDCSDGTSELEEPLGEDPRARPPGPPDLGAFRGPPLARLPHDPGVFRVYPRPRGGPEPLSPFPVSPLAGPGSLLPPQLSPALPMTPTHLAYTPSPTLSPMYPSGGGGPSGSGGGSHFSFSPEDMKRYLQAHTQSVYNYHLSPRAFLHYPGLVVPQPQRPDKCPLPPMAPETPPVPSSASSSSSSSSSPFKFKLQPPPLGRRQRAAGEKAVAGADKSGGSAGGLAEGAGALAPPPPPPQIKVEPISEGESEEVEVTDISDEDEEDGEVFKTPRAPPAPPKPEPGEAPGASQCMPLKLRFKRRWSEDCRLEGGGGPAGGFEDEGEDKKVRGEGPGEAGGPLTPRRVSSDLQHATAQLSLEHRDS
Summary of the method: (§1)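 Human transcription factors carrying a GST fusion were produced in yeast, bound to glutathione beads, tagged with DNA barcodes and pooled together with a tag-only sample. Each pool was held with 200 nmole of a random double-stranded 16-mer DNA library in Tris/NaCl/DTT/glycerol buffer for 30 min at room temperature, then washed, crosslinked in 0.1% formaldehyde, proximity-ligated with BsaI/T4 ligase (1 h, 37 °C), PCR-amplified and sequenced on an Illumina NextSeq500. Binding signal is the read frequency of each hexamer for a given factor divided by its frequency in the tag-only sample.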

ETV3L = biological target: T2, ETV3L (Homo sapiens, UniProt Q6ZN32 1-361)
T2 sequence: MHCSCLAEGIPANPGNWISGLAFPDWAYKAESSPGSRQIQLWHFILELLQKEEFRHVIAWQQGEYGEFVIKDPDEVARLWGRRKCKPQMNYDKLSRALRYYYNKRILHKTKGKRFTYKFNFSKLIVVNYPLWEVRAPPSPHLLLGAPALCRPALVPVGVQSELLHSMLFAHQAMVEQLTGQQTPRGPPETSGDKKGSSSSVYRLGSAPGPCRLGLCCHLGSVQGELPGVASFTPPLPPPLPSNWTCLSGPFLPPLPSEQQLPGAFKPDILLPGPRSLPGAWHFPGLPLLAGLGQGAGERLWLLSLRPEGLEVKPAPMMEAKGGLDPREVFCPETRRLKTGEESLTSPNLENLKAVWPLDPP
Summary of the method: as §1

ETS2 = biological target: T3, ETS2 (Homo sapiens, UniProt P15036 1-469)
T3 sequence: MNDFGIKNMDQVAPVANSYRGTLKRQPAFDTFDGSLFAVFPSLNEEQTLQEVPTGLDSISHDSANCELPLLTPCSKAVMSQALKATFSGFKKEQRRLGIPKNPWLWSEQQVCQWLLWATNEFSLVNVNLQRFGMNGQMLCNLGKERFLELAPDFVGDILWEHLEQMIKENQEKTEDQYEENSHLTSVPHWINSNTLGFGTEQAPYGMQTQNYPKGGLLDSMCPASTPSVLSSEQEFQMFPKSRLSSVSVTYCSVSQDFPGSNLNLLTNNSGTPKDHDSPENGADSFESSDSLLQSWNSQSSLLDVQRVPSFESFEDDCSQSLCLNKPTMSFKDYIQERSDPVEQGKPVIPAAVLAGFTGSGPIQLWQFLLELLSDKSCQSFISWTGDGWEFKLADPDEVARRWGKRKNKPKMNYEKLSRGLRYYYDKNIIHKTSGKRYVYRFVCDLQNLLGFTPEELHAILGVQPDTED
Summary of the method: as §1

SPDEF = biological target: T4, SPDEF (Homo sapiens, UniProt O95238 1-335)
T4 sequence: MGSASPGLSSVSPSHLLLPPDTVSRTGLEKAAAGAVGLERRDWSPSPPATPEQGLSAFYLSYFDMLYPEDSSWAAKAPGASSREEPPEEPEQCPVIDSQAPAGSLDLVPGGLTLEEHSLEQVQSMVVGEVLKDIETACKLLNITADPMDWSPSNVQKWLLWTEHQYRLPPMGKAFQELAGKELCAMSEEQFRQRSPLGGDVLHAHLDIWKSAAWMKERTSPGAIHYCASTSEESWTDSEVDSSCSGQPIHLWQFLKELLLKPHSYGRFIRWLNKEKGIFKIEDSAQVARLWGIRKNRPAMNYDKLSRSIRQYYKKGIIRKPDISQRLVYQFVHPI
Summary of the method: as §1

ETV7 = biological target: T5, ETV7 (Homo sapiens, UniProt Q9Y603 1-341)
T5 sequence: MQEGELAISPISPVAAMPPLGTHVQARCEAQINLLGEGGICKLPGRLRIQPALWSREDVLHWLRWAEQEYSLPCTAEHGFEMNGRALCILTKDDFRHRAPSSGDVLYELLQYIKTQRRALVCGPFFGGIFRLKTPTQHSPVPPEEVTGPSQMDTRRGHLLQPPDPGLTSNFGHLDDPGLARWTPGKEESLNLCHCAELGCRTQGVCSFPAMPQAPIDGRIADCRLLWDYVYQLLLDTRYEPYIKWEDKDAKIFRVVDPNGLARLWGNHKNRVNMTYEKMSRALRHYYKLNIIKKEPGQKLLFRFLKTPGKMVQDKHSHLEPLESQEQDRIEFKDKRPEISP
Summary of the method: as §1

ELF5 = biological target: T6, ELF5 (Homo sapiens, UniProt Q9UKW6-2 1-255)
T6 sequence: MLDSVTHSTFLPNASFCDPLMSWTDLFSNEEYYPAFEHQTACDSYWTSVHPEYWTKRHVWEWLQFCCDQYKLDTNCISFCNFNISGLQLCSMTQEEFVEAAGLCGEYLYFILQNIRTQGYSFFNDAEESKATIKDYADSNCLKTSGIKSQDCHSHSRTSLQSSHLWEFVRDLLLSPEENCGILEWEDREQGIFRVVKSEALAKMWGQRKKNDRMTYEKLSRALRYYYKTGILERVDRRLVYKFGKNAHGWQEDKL
Summary of the method: as §1

ETV3 = biological target: T7, ETV3 (Homo sapiens, UniProt P41162-2 1-143)
T7 sequence: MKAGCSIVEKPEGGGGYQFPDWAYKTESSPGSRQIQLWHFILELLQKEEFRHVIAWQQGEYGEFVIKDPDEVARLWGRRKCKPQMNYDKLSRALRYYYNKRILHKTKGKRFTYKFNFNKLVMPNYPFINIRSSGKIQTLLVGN
Summary of the method: as §1

ETV6 = ETV6 (Homo sapiens, UniProt P41212 1-452)
Sequence of ETV6 (P41212 whole entry): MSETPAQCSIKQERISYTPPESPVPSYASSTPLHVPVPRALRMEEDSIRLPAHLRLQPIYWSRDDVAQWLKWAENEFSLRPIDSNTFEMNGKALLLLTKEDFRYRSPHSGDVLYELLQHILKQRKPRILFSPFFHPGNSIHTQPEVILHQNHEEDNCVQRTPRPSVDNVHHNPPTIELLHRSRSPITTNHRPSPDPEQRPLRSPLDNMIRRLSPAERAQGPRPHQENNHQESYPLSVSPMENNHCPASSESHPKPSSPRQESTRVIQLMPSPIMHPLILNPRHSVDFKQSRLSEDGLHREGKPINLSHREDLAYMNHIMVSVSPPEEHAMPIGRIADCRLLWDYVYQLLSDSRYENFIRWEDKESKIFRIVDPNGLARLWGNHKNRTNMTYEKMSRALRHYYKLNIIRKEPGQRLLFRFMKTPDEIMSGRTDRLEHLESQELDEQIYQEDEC
Summary of the method: as §1

Row | Sequence | binding signal (ERF) | binding signal (ETV3L) | binding signal (ETS2) | binding signal (SPDEF) | binding signal (ETV7) | binding signal (ELF5) | binding signal (ETV3) | binding signal (ETV6)
1 | TGATAT | 1.02 fold enrichment (6-mer frequency, TF over GST control) | 1.09 fold enrichment (6-mer frequency, TF over GST control) | 1.12 fold enrichment (6-mer frequency, TF over GST control) | 1.18 fold enrichment (6-mer frequency, TF over GST control) | 1.03 fold enrichment (6-mer frequency, TF over GST control) | 1.09 fold enrichment (6-mer frequency, TF over GST control) | 1.15 fold enrichment (6-mer frequency, TF over GST control) | 1.06 fold enrichment (6-mer frequency, TF over GST control)
2 | CGCTCT | 1.3 fold enrichment (6-mer frequency, TF over GST control) | 1.37 fold enrichment (6-mer frequency, TF over GST control) | 1.31 fold enrichment (6-mer frequency, TF over GST control) | 1.25 fold enrichment (6-mer frequency, TF over GST control) | 1.18 fold enrichment (6-mer frequency, TF over GST control) | 1.24 fold enrichment (6-mer frequency, TF over GST control) | 1.25 fold enrichment (6-mer frequency, TF over GST control) | 1.26 fold enrichment (6-mer frequency, TF over GST control)
3 | CTCACT | 1.45 fold enrichment (6-mer frequency, TF over GST control) | 1.52 fold enrichment (6-mer frequency, TF over GST control) | 1.6 fold enrichment (6-mer frequency, TF over GST control) | 1.44 fold enrichment (6-mer frequency, TF over GST control) | 1.56 fold enrichment (6-mer frequency, TF over GST control) | 1.54 fold enrichment (6-mer frequency, TF over GST control) | 1.5 fold enrichment (6-mer frequency, TF over GST control) | 1.6 fold enrichment (6-mer frequency, TF over GST control)
4 | CTGACC | 1.34 fold enrichment (6-mer frequency, TF over GST control) | 1.27 fold enrichment (6-mer frequency, TF over GST control) | 1.38 fold enrichment (6-mer frequency, TF over GST control) | 1.27 fold enrichment (6-mer frequency, TF over GST control) | 1.29 fold enrichment (6-mer frequency, TF over GST control) | 1.34 fold enrichment (6-mer frequency, TF over GST control) | 1.4 fold enrichment (6-mer frequency, TF over GST control) | 1.32 fold enrichment (6-mer frequency, TF over GST control)
5 | AATTGG | 1.26 fold enrichment (6-mer frequency, TF over GST control) | 1.33 fold enrichment (6-mer frequency, TF over GST control) | 1.33 fold enrichment (6-mer frequency, TF over GST control) | 1.31 fold enrichment (6-mer frequency, TF over GST control) | 1.42 fold enrichment (6-mer frequency, TF over GST control) | 1.35 fold enrichment (6-mer frequency, TF over GST control) | 1.28 fold enrichment (6-mer frequency, TF over GST control) | 1.44 fold enrichment (6-mer frequency, TF over GST control)
6 | CCCACT | 1.42 fold enrichment (6-mer frequency, TF over GST control) | 1.37 fold enrichment (6-mer frequency, TF over GST control) | 1.32 fold enrichment (6-mer frequency, TF over GST control) | 1.27 fold enrichment (6-mer frequency, TF over GST control) | 1.28 fold enrichment (6-mer frequency, TF over GST control) | 1.31 fold enrichment (6-mer frequency, TF over GST control) | 1.32 fold enrichment (6-mer frequency, TF over GST control) | 1.37 fold enrichment (6-mer frequency, TF over GST control)
7 | TAATCC | 1.12 fold enrichment (6-mer frequency, TF over GST control) | 1.21 fold enrichment (6-mer frequency, TF over GST control) | 1.36 fold enrichment (6-mer frequency, TF over GST control) | 1.44 fold enrichment (6-mer frequency, TF over GST control) | 1.28 fold enrichment (6-mer frequency, TF over GST control) | 1.19 fold enrichment (6-mer frequency, TF over GST control) | 1.29 fold enrichment (6-mer frequency, TF over GST control) | 1.27 fold enrichment (6-mer frequency, TF over GST control)
